Drawing on PubChem BioAssay (EPA / NIEHS), this text covers outcome and AC50 for three compounds.

Read-out in assay [1]: solute carrier (SLCO1B1), SLCO1B1 (gene 10599)
The experiment in a line: LTEA_HepaRG_SLCO1B1: Life Technologies and Expression Analysis (LTEA) Assay for solute carrier (SLCO1B1) using HepaRG (AID 2283530; active means hit-call score of the fitted dose curve at least 0.9, where 1 is the maximum; inactive means score below 0.9). Particulars: mRNA level, 48 h; actives raise or lower the signal. The method, boiled down:
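Differentiated human HepaRG cells were exposed for 48 h in serum-free induction medium to eight half-log concentrations, top 100 uM, in 0.5% DMSO. SLCO1B1 mRNA was measured by qRT-PCR, normalized to ACTB, GAPDH and POLR2A, and fitted bidirectionally against DMSO.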

Read-out in assay [2]: sulfotransferase 2A1 (SULT2A1), SULT2A1 (gene 6822)
Description: LTEA_HepaRG_SULT2A1: Life Technologies and Expression Analysis (LTEA) Assay for sulfotransferase 2A1 (SULT2A1) using HepaRG (AID 2283531; active means hit-call score of the fitted dose curve at least 0.9, where 1 is the maximum; inactive means score below 0.9). The note with it: mRNA level, 48 h; actives raise or lower the signal. The method, boiled down:
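HepaRG human liver cells, 48 h exposure in serum-free induction medium to 8 half-log concentrations topping at 100 µM (0.5% DMSO), duplicate wells. SULT2A1 mRNA measured by TaqMan qRT-PCR, normalized to ACTB/GAPDH/POLR2A; bidirectional fit against DMSO.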

Read-out in assay [3]: Transforming Growth Factor (TGFA), TGFA (gene 7039)
The experiment in a line: LTEA_HepaRG_TGFA: Life Technologies and Expression Analysis (LTEA) Assay for Transforming Growth Factor (TGFA) using HepaRG (AID 2283532; active means hit-call score of the fitted dose curve at least 0.9, where 1 is the maximum; inactive means score below 0.9). Particulars: mRNA level, 48 h; actives raise or lower the signal. The method, boiled down:
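Differentiated human HepaRG cells, plated 48 h then switched to serum-free induction medium, were exposed in duplicate for 48 h to 8-point half-log series from 100 uM in 0.5% DMSO. TGFA mRNA measured by qRT-PCR, normalized to ACTB/GAPDH/POLR2A, bidirectional fit versus DMSO.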

Read-out in assay [4]: Transforming Growth Factor (TGFB1), TGFB1 (gene 7040)
Description: LTEA_HepaRG_TGFB1: Life Technologies and Expression Analysis (LTEA) Assay for Transforming Growth Factor (TGFB1) Transporter using HepaRG (AID 2283533; active means hit-call score of the fitted dose curve at least 0.9, where 1 is the maximum; inactive means score below 0.9). Particulars: mRNA level, 48 h; actives raise or lower the signal. Put shortly: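 Differentiated HepaRG cells exposed 48 hr in serum-free induction medium to eight half-log concentrations up to 100 uM (0.5% DMSO), duplicate; TGFB1 mRNA by TaqMan qRT-PCR normalised to ACTB, GAPDH, POLR2A; bidirectional fit against DMSO.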

Read-out in assay [5]: Tumor necrosis factor receptor 1 (TNFRSF1A), TNFRSF1A (gene 7132)
Description: LTEA_HepaRG_TNFRSF1A: Life Technologies and Expression Analysis (LTEA) Assay for Tumor necrosis factor receptor 1 (TNFRSF1A) using HepaRG (AID 2283535; active means hit-call score of the fitted dose curve at least 0.9, where 1 is the maximum; inactive means score below 0.9). Particulars: mRNA level, 48 h; actives raise or lower the signal. Put shortly: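 Differentiated HepaRG cells in serum-free induction medium, exposed 48 h in duplicate to 8 half-log concentrations up to 100 uM in 0.5% DMSO. TNFRSF1A mRNA by Fluidigm TaqMan qRT-PCR, normalized to ACTB, GAPDH, POLR2A; bidirectional fit.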

Read-out in assay [6]: Thyroid Hormone Responsive (THRSP), THRSP (gene 7069)
The experiment in a line: LTEA_HepaRG_THRSP: Life Technologies and Expression Analysis (LTEA) Assay for Thyroid Hormone Responsive (THRSP) using HepaRG (AID 2283536; active means hit-call score of the fitted dose curve at least 0.9, where 1 is the maximum; inactive means score below 0.9). Particulars: mRNA level, 48 h; actives raise or lower the signal. The method, boiled down:
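Differentiated human HepaRG cells were exposed in duplicate for 48 h in serum-free induction medium to eight concentrations (top 100 uM, half-log steps, 0.5% DMSO). Expression was quantified by TaqMan qRT-PCR, normalized to ACTB, GAPDH and POLR2A, with bidirectional fitting against DMSO.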

Read-out in assay [7]: UDP glucuronosyltransferase (UGT1A1), UGT1A1 (gene 54658)
Description: LTEA_HepaRG_UGT1A1: Life Technologies and Expression Analysis (LTEA) Assay for UDP glucuronosyltransferase (UGT1A1) using HepaRG (AID 2283538; active means hit-call score of the fitted dose curve at least 0.9, where 1 is the maximum; inactive means score below 0.9). Particulars: mRNA level, 48 h; actives raise or lower the signal. The method, boiled down: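 Human liver HepaRG cultures receive test chemical for 48 h, up to 100 uM in 0.5% DMSO, with phenobarbital induction controls. UGT1A1 mRNA is measured by qRT-PCR and normalized to ACTB, GAPDH and POLR2A.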

Read-out in assay [8]: X-box binding protein 1 (XBP1), XBP1 (gene 7494)
The experiment in a line: LTEA_HepaRG_XBP1: Life Technologies and Expression Analysis (LTEA) Assay for X-box binding protein 1 (XBP1) using HepaRG (AID 2283540; active means hit-call score of the fitted dose curve at least 0.9, where 1 is the maximum; inactive means score below 0.9). The note with it: mRNA level, 48 h; actives raise or lower the signal. Put shortly: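 Differentiated human HepaRG cells in serum-free induction medium exposed 48 h in duplicate to eight half-log concentrations up to 100 uM in 0.5% DMSO. XBP1 mRNA measured by Fluidigm TaqMan qRT-PCR, normalized to ACTB, GAPDH, POLR2A; bidirectional fitting against DMSO.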

Assay [9] is described as follows: LTEA_HepaRG_LDH_cytotoxicity: Cytotoxicity Assessment in the Life Technologies and Expression Analysis (LTEA) Assay (AID 2283563).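 On AC50: LDH activity released into spent culture medium as a marker of cell death.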 Put shortly: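 Differentiated HepaRG cells in serum-free induction medium, exposed 48 h in duplicate to 8 half-log concentrations up to 100 uM in 0.5% DMSO. Cytotoxicity from LDH measured in spent medium, fit relative to DMSO.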
Assay [10] addresses Cellular tumor antigen p53 (Homo sapiens) (UniProt P04637). The experiment in a line: TOX21_p53_BLA_p2_ratio: Tox21 HCT-116 p53 Agonism Beta-lactamase Assay, Ratio, Phase 2 (AID 2283592). Put shortly:
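HCT-116 cells with p53-responsive beta-lactamase reporter, 4000 cells/well, preincubated 5 h, then compound in DMSO (217-fold dilution) for 16 h at 37C. CCF4-AM substrate 2 h at room temperature; 460/530 nm emission ratio fitted upward versus DMSO.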

For assay [11] the target is unchanged. Description: TOX21_p53_BLA_p3_ratio: Tox21 HCT-116 p53 Agonism Beta-lactamase Assay, Ratio, Phase 3 (AID 2283596). The method, boiled down: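 HCT116 p53-bla cells (4000/well) given compound in DMSO (217-fold dilution) after 5 h, incubated 16 h at 37C. CCF4-AM substrate 2 h at room temperature; 460/530 nm emission ratio, gain fitted against DMSO.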
The target is the same in assay [12]. Description: TOX21_p53_BLA_p5_ratio: Tox21 HCT-116 p53 Agonism Beta-lactamase Assay, Ratio, Phase 5 (AID 2283599). The method, boiled down:
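HCT-116 cells carrying a p53-inducible beta-lactamase reporter were seeded at 4000 cells/well and dosed after 5 h with compound in DMSO (217-fold dilution). After 16 h at 37C, CCF4-AM substrate was added for 2 h, and the 460/530 nm emission ratio was scored as gain-of-signal versus DMSO.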

The nature of assay [13]: TOX21_p53_BLA_p5_viability: Viability Assessment in the Tox21 HCT-116 p53 Agonism Beta-lactamase Assay, Phase 5 (AID 2283600). The method, boiled down: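 HCT-116 p53 beta-lactamase reporter cells, 4000/well, were exposed to compound (pin transfer, 217-fold dilution) for 16 hours at 37C. Cellular ATP was read by CellTiter-Glo luminescence after 30 min at room temperature.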

In assay [14] the target is Cellular tumor antigen p53 (Homo sapiens) (UniProt P04637). Description: TOX21_p53_BLA_p4_ratio: Tox21 HCT-116 p53 Agonism Beta-lactamase Assay, Ratio, Phase 4 (AID 2283601). The method, boiled down:
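HCT116 cells carrying an inducible beta-lactamase reporter were plated at 4000 cells/well, rested 5 h, then exposed to compounds in DMSO (217-fold dilution) for 16 h at 37C. CCF4-AM substrate was loaded 2 h at room temperature; 460/530 nm emission ratio scored gain-of-signal versus DMSO.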

Assay [15] is described as follows: Tanguay_ZF_120hpf_MORT_legacy: (Legacy) Oregon State University Tanguay Lab 120 Hour Post-fertilization zebrafish Assay for Mortality (AID 2283633). Put shortly: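 Dechorionated Tropical 5D wild-type zebrafish embryos, one per well from 6 hpf, static exposure in 0.64% DMSO at 28C until 120 hpf. Mortality scored as binary by brightfield microscopy at 24 and 120 hpf.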

Read-out in assay [16]: UDP glucuronosyltransferase (UGT1A6), UGT1A6 (gene 54578)
The experiment in a line: LTEA_HepaRG_UGT1A6: Life Technologies and Expression Analysis (LTEA) Assay for UDP glucuronosyltransferase (UGT1A6) using HepaRG (AID 2283539; active means hit-call score of the fitted dose curve at least 0.9, where 1 is the maximum; inactive means score below 0.9). Particulars: mRNA level, 48 h; actives raise or lower the signal. Put shortly: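 Differentiated HepaRG cells, ~100,000/well, were exposed for 48 h in serum-free induction medium with 0.5% DMSO to 8-point half-log series topping at 100 uM, in duplicate. mRNA measured by Fluidigm TaqMan qRT-PCR, normalized to ACTB, GAPDH and POLR2A.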

Assay [17] can be described thus: TOX21_p53_BLA_p3_viability: Viability Assessment in the Tox21 HCT-116 p53 Agonism Beta-lactamase Assay, Phase 3 (AID 2283593).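 Further: cells exposed to compound for 16 h before reading.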 The method, boiled down: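 HCT-116 cells (4000/well) rested 5 h at 37C, then got DMSO compounds by pin tool (217-fold dilution) for 16 h at 37C, 5% CO2. After the bla read, CellTiter-Glo was added and luminescence read at 30 min, room temperature.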

The nature of assay [18]: TOX21_p53_BLA_p4_viability: Viability Assessment in the Tox21 HCT-116 p53 Agonism Beta-lactamase Assay, Phase 4 (AID 2283597).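 Further: hits lower the luminescence signal meaning cytotoxicity.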 Put shortly: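 HCT-116 p53-bla cells, 4000/well, dosed after 5 h attachment and incubated 16 h at 37 °C, 5% CO2. Viability from CellTiter-Glo ATP luminescence after 30 min at room temperature, taken after the beta-lactamase read; loss of signal indicates cytotoxicity.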

Each structure is given as a SMILES string. Records with an inconclusive call do not appear. Active and inactive are the calls of the source. How the source made its calls, unless noted: active means hit-call score of the fitted dose curve at least 0.9, where 1 is the maximum; inconclusive means response in the unintended direction; inactive means score below 0.9.

Cellular tumor antigen p53 (Homo sapiens), sequence (P04637 whole entry, looked up): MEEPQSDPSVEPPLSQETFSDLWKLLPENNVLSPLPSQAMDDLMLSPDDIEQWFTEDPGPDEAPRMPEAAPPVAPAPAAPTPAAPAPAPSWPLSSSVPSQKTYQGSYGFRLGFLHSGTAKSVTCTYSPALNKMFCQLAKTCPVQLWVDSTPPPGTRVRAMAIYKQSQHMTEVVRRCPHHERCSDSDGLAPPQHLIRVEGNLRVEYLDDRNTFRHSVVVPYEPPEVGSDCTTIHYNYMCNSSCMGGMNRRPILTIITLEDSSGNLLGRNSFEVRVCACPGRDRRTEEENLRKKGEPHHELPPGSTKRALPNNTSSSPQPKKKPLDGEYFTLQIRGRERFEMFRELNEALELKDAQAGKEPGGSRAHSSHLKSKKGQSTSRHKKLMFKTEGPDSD

Broadly, the AC50 is the concentration giving half of the maximal activity seen. In the case of `O=C(O)C(F)(F)C(F)(F)C(F)(F)C(F)(F)C(F)(F)C(F)(F)C(F)(F)C(F)(F)C(F)(F)C(F)(F)F`, the compound was classed as inactive in assay [1], in assay [3], in [4], in assay [5], in [6] and in [8]. The outcome in assay [9], in [10], in [11], in assay [12], in [13] and in assay [14] was inactive. Moreover, in assay [15], the call was inactive. In addition, the concentration at half-maximal activity (AC50) was 47.8 µM (active) in assay [2] and 31 µM (active) in assay [7].
As to `CCN1CCC2(CC1)COc1cc3c(cc12)N(C(=O)c1ccc(-c2ccc(-c4nnc(C)o4)cc2C)cc1)CC3`, the compound was classed as inactive in [1], in assay [7], in assay [11], in assay [12] and in [15]. Also, the AC50 in assay [2] was 75.3 µM (active); in assay [3], 83.8 µM (active); in assay [4] it was 29 µM (active); in assay [5], 21.6 µM (active); in assay [6], 46.8 µM (active); in assay [16], 15.4 µM (active). The half-maximal activity concentration (AC50) is 27.4 µM (active) in assay [8]; 24.6 µM (active) in assay [9]; 64.8 µM (active) in [10]; 67.5 µM (active) in [17]; 45.7 µM (active) in assay [18]; 64.2 µM (active) in assay [13]. Also, in [14], the AC50 was 57.4 µM (active).
`ClCC(Cl)CCl`: the result in assay [1], in assay [2], in assay [3], in assay [4], in [5] and in [6] was inactive. Moreover, the compound was classed as inactive in assay [7], in assay [16], in [8], in assay [9], in assay [10] and in assay [17]. In addition, the result in [11], in [18], in assay [12], in [13], in [14] and in [15] was inactive.
